From PubChem BioAssay AID2732 (Emory University Molecular Libraries Screening Center, 2010)
In all, about 220,000 compounds went through this assay and about 8,200 (3.7%) were called active. The sample as a whole holds a higher share of actives than the screen did. Values without a mark were called inactive.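 Rule for the calls: active = compounds that reduced the stress-induced luciferase reporter signal by more than about 70% of percent inhibition (limit read from the data); inactive = the rest.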

Test: blockers of ER-stress CHOP reporter expression – cell-based, unfolded protein response, luciferase reporter, primary screen (AID 2732);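 note: 0% = tunicamycin plus vehicle and 100% = wells without tunicamycin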
Settings: CHO-K1 CHOP-promoter luciferase, tunicamycin-induced, 15-18 h; at 10 µM; active compounds read high

Row | Compound | inhibition
1 | CCN(CC)CCCN=C(N)N | 3.64%
2 | CCc1ccccc1NC(=O)/C(=C/c1ccccc1)c1ccccc1 | 84.8% (active)
3 | COc1ccc2c(c1)C(C)=CC(C)(C)N2C(=O)CNCc1ccc2c(c1)OCO2 | 73.7% (active)
4 | FC(F)(F)c1ccc(-n2cn[nH]c2=S)cc1 | 9.71%
5 | CCOC(=O)c1[nH]c2c(c1-c1ccccc1)C(=O)CC(c1ccc(Cl)cc1)C2 (stereo not drawn) | 80.8% (active)
6 | CCOc1cc(/C=C(/C#N)c2ccc(Cl)cc2)cc(Cl)c1OCC(=O)O | 87.8% (active)
7 | O=[N+]([O-])c1ccc(N2CCSCC2)cc1O | 13.8%
8 | Cc1ccc2nc(Nc3ncc4c(n3)CC(C)(C)CC4=O)nc(C)c2c1 | 7.17%
9 | CC(=O)Nc1nc2ccccc2n1Cc1ccc(C)cc1 | -14.1%
10 | C=CS(=O)c1sc(Cl)c(N2CCOCC2)c1[N+](=O)[O-] (stereo not drawn) | 106% (active)
11 | COC(=O)c1cc(S(=O)(=O)N2CCC(C(N)=O)CC2)oc1C | 4.8%
12 | CC(=O)c1ccc(NC(=O)C2CC(=O)Nc3nc4ccccc4n32)cc1 (stereo not drawn) | -5.45%
13 | CS(=O)(=O)c1ccc2nc(NC(=O)c3ccc(N4CCCC4=O)cc3)sc2c1 | -17%
14 | CCOC(=O)c1cn[nH]c1NC(=S)Nc1ccccc1 | -6.82%
15 | Cc1noc(C)c1S(=O)(=O)N1CCCC(C(=O)Nc2nccs2)C1 (stereo not drawn) | 11.8%
16 | CC(C)(C)c1cc(NC(=O)NN2CCOCC2)nn1-c1c(Cl)cc(Cl)cc1Cl | 11.2%
17 | CCc1ccc(S(=O)(=O)Nc2ccc(C)c(NS(C)(=O)=O)c2)cc1 | 16.4%
18 | S=c1nc2ccccc2c2nc(-c3cccnc3)[nH]n12 | -22.9%
19 | CC1(C)C2CCC1(C)C(OC(=O)CCn1ccnc1)C2 (stereo not drawn) | 4.53%
20 | O=C(Nc1ccccc1)Nc1ccc(C(F)(F)F)cn1 | -1.82%
21 | CCCCCCCCn1c2c(c(=N)c3c1CCC3)CCCC2 | 75.5% (active)
22 | CC(=O)Nc1ccc(NC(=O)c2sc3nc4c(c(-c5ccc(C)cc5)c3c2N)CCC4)cc1 | 78.3% (active)
23 | CCOC(=O)c1ccc2c(c1)nc(SCC(=O)NC(C)C)n2CC | 76% (active)
24 | CCOC(=O)c1ccn(-c2nc(-c3ccco3)cc(C(F)(F)F)n2)n1 | 7.61%
25 | O=C(Oc1ccccc1)c1ccc2nccnc2c1 | -6.68%

Row | Compound | inhibition
26 | CN(CC(=O)Nc1ccc(S(=O)(=O)N2CCCC2)cc1)Cc1ccc(Cl)c(Cl)c1 | 25.8%
27 | Cc1cc(NC(=O)Nc2ccc(Cl)cc2)n(-c2ccccc2)n1 | 10.7%
28 | CSC1=NC2(C)CCCCC2C12C=CC(=O)C=C2 (stereo not drawn) | -8.01%
29 | O=C(Nc1cccc([N+](=O)[O-])c1)Nc1ccc(Cl)cn1 | 2.82%
30 | CC(=O)NC(C)c1nc2ccccc2n1Cc1ccccc1F (stereo not drawn) | -2.56%
31 | CCN(CC(=O)Nc1ccc(S(=O)(=O)N2CCCC2)cc1)CC(=O)Nc1cccc(OC)c1 | 2.69%
32 | O=C(NNC(=O)c1csc(-c2cccnc2)n1)Nc1ccc(Cl)cc1 | -32.3%
33 | Clc1ccc(-c2cc(-c3ccccn3)on2)c(Cl)c1 | 63.3%
34 | COc1ccccc1C1C2=C(COC2=O)Nc2cc3c(cc21)OCO3 (stereo not drawn) | 23.1%
35 | CCCCOC(=O)c1ccc(N2C(=O)CC(N3CCN(C/C=C/c4ccccc4)CC3)C2=O)cc1 (stereo not drawn) | 81.1% (active)
36 | COc1ccccc1P(=O)(c1ccccc1)c1ccccc1NC(C)=O (stereo not drawn) | 10.1%
37 | CCOC(=O)c1cnc(-c2ccccc2)nc1Oc1ccc(C)cc1 | 16.8%
38 | CC(C)(C)CN1C(=O)C(=O)NC[C@H]1Cc1cccc2ccccc12 | 16.9%
39 | O=C(NC(Nc1nc2ccc([N+](=O)[O-])cc2s1)(C(F)(F)F)C(F)(F)F)c1ccccc1 | 106% (active)
40 | COc1ccc(-c2cc(C(F)(F)F)nc(SCC(=O)Nc3ccc4c(c3)OCO4)n2)cc1OC | 22.4%
41 | Cn1nc(C(F)(F)F)c(-c2ccc(F)cc2)c1NC(=O)CSCC(=O)O | -1.35%
42 | Cc1ccc(-c2nc(SCC(=O)Nc3ccccc3OC(F)F)c3c(C)c(C(=O)O)sc3n2)cc1 | 101% (active)
43 | Cc1c(C(=O)N/N=C/c2ccccc2)[nH]c2c([N+](=O)[O-])cccc12 | 20%
44 | O=C(Nc1ccc(F)cc1F)N1CCCN(CCOc2ccccc2)CC1 | -11%
45 | O=C(CC12CC3CC(CC(C3)C1)C2)Nc1ccc2c(c1)COC2=O | 69.7%
46 | NNC(=O)c1ccc(COCC(F)(F)C(F)F)cc1 | -2.57%
47 | Cn1c(=O)c2c(nc(NCCc3ccccc3)n2Cc2ccccc2)n(C)c1=O | 61.2%
48 | O=C(NC(=S)Nc1cccc2c(O)cccc12)c1cccc(Br)c1 | 32.1%
49 | CC(CC(=O)Nc1cc(C(F)(F)F)ccc1Cl)c1ccccc1 (stereo not drawn) | 54.4%
50 | Cc1ccc(-c2noc(CSc3nnc(-c4cccs4)n3C)n2)cc1 | -8.68%

Row | Compound | inhibition
51 | COc1ccc(/C=C/C(=O)Nc2c(C)nn(C)c2C)cc1COc1ccc(Br)cc1 | 105% (active)
52 | Clc1ccc(Nc2nc(-c3cccs3)cs2)nc1 | 99.5% (active)
53 | COc1ccc(Nc2nc(Cl)nc(NCc3ccco3)n2)cc1 | 85% (active)
54 | Cc1nnsc1C(=O)NCc1c(F)cccc1Cl | 15.1%
55 | Nc1nc(SCCOc2ccccc2)n[nH]1 | -32%
56 | COc1ccc(NC(=O)/C(C#N)=C\c2cc(OC)c(OCc3ccc(C(=O)O)cc3)cc2Br)cc1 | 103% (active)
57 | CCOC(=O)c1c(C)nn(-c2ncccc2NC(=O)CCC(=O)O)c1C | 15.2%
58 | CCCCCC(=O)NC(=S)NNC(=O)c1ccc([N+](=O)[O-])cc1 | 26.4%
59 | COc1ccc(OCC(=O)Nc2nnc(-c3ccco3)s2)cc1 | 28.2%
60 | CCOC(=O)c1sc(C)c2c1NC(C)(c1cccc3ccccc13)NC2=O (stereo not drawn) | 74.8% (active)
61 | Cc1cc(C(=O)CCl)c(C)n1CC1COc2ccccc2O1 (stereo not drawn) | 106% (active)
62 | O=c1ccn(Cc2ccccc2Cl)cc1 | 68.6%
63 | CCCCCCNS(=O)(=O)c1ccccc1Br | 16.4%
64 | Cn1nccc1NC(=O)CC(CC(=O)O)c1ccccc1 (stereo not drawn) | 25.4%
65 | CN1CCc2ccccc2C1Cc1ccccc1NC(=O)c1sc2ccccc2c1Cl (stereo not drawn) | 24.9%
66 | COC(=O)c1sccc1NC(=S)Nc1ccc(C)cc1 | 10.2%
67 | O=C(CCl)Nc1ccc(Sc2ccc(NC(=O)CCl)cc2)cc1 | 106% (active)
68 | O=c1c2ccccc2nc(CSc2nnnn2-c2ccccc2)n1-c1ccccc1 | 32.4%
69 | COc1ccccc1CNC(=O)c1ccc(SC)cc1OC | 2.76%
70 | Oc1ccc(-c2nnc(Nc3ccccc3)c3ccccc23)cc1 | 34.9%
71 | Cc1cccc(NC(=O)c2ccc([N+](=O)[O-])o2)c1 | -27%
72 | O=C(O)c1ccc(NC(=O)c2cccs2)cc1 | 28.8%
73 | COC(=O)c1cc(N2CCNCC2)nc2ccccc12 | 19.8%
74 | CCCCN(CCCC)CC(O)Cn1c2ccccc2c(=O)c2ccccc21 (stereo not drawn) | 11%
75 | O=C1CCC(=O)N1c1ccc(NCCc2ccccc2F)c([N+](=O)[O-])c1 | 20%

Row | Compound | inhibition
76 | COc1ccc2nc(NC(=O)c3ccc(Br)s3)sc2c1 | 95.9% (active)
77 | CC1=C/C(=N\OS(=O)(=O)c2ccccc2)C=CC1=O | 108% (active)
78 | O=C1CC(Cc2ccc(Cl)cc2)C(=O)N1c1cc(Cl)ccn1 (stereo not drawn) | 7.86%
79 | O=C(c1ccc(F)cc1)n1c(=S)nc2ccccn21 | 20.7%
80 | COc1ccc(-c2csc(N3CCN(Cc4ccc5c(c4)OCO5)CC3)n2)cc1 | 86.8% (active)
81 | O=C(Nc1nnc(CCN2CCCCC2)s1)c1cccc(Cl)c1 | 6.02%
82 | O=C(COc1cc(Cl)c(Cl)cc1Cl)NC(=O)NC1CCCC1 | 91% (active)
83 | Nc1cccc(S(=O)(=O)Nc2ccc(SC(F)F)cc2)c1 | 6.78%
84 | N#Cc1c(N)n(CCOC(=O)c2ccc(Cl)cc2)c2nc3ccccc3nc12 | -17.1%
85 | O=c1[nH][nH]c(=O)c2cc(N3CCCC3)ccc12 | 2.26%
86 | Cc1cccc2c1-c1sc(C(=O)NCCCN3CCc4ccccc4C3)cc1CO2 | 35.6%
87 | Nc1nc(SCc2ccccc2Cl)n[nH]1 | 6.63%
88 | O=C(COC(=O)c1ccc(S(=O)(=O)Nc2ccccc2)cc1)NCC1CCCO1 (stereo not drawn) | 0.29%
89 | Cc1ccc(S(=O)(=O)NNC(=S)NC(C)(C)C)cc1 | -12.5%
90 | O=C(/C=C/c1ccc(Cl)c([N+](=O)[O-])c1)c1ccc(O)cc1 | -208%
91 | Cn1nc(C(F)(F)F)cc1-c1ccc(/C=C(\C#N)C(=O)c2cccc(C(F)(F)F)c2)s1 | -6.02%
92 | Oc1ccc(/C=N/NC2=NCCCCC2)c(O)c1 | -12.1%
93 | Cc1ccc(C)c2[nH]c(=O)c(CN(Cc3cccnc3)C(=S)NCc3ccco3)cc12 | 2.47%
94 | O=C(N/N=C/c1cccc2cccnc12)[C@H]1C[C@@H]1c1ccccc1 | 52.4%
95 | Cc1ccc(-n2[nH]c(C)c(/C=N/N3C(=O)c4cccc5cccc(c45)C3=O)c2=O)cc1 | 36.5%
96 | C/C(=N/Nc1nc(-c2ccccc2)c(CC(=O)O)s1)c1ccccc1 | -18.2%
97 | Cc1nc2nc(SCC(=O)c3ccccc3)[nH]c2cc1Br | -0.2%
98 | Cc1cccc(C2C3=C(CCCC3=O)N=C3c4ccccc4C(=O)C32)c1 (stereo not drawn) | 19.4%
